Results: PubChem BioAssay (EPA / NIEHS)
The source made the active and inactive calls. The calls were made as follows: active = hit-call score of the fitted dose curve at least 0.9, where 1 is the maximum; inactive = score below 0.9.

Experiments:
[1] = biological target: Bile acid receptor (Homo sapiens) (UniProt Q96RI1); test: ATG_IR1_CIS: Attagene CIS-FACTORIAL HepG2 Assay for human Nuclear Receptor Subfamily 1 Group H Member 4 (NR1H4), IR1 submotif (AID 2282946); settings: IR1 reporter transcription, actives raise or lower the signal
Chain of Bile acid receptor (Homo sapiens) (Q96RI1 whole entry, looked up): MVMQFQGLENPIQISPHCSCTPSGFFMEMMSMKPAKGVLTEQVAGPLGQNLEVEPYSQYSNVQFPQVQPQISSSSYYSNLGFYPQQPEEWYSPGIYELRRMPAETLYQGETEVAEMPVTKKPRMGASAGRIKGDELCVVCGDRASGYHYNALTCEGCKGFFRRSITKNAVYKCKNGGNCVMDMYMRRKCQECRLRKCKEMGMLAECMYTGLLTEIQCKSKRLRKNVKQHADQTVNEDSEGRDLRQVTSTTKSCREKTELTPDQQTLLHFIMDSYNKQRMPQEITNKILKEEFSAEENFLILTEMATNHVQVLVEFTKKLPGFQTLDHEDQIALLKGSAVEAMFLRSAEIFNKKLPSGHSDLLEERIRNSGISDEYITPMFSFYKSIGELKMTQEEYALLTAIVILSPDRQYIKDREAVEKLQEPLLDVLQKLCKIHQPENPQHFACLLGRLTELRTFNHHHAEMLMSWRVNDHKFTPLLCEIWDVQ
Outline: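 HepG2 cells transiently transfected with multiplexed cis-element reporter units read endogenous transcription factor activity. After 24 h compound exposure, reporter mRNA was quantified by RT-PCR, fluorescent labelling, HpaI digestion and capillary electrophoresis; bidirectional fitting versus DMSO baseline.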

[2] = ATG_GRE_CIS: Attagene CIS-FACTORIAL HepG2 Assay for human Glucocorticoid Response Elements (GRE) (AID 2282947); settings: HepG2 GRE cis-reporter, Attagene multiplex mRNA; actives raise or lower the signal
Outline: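 Multiplexed cis-reporter mRNA induction, HepG2, 24 h post-dose. RT-PCR, FAM-labelled, HpaI-digested amplicons by CE. Bidirectional fit vs DMSO.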

[3] = ATG_ISRE_CIS: Attagene CIS-FACTORIAL HepG2 Assay for human Interferon Regulatory Factor 1 (IRF1) binding to an Interferon-Stimulated Response Element (ISRE) (AID 2282948); settings: HepG2 ISRE cis-reporter (Attagene), mRNA transcription readout; actives raise or lower the signal
Outline: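 Read-out: fluorescent RT-PCR products resolved by capillary electrophoresis, reporting endogenous transcription factor activity via ISRE-driven reporter mRNA in transfected HepG2 cells dosed for 24 h; gain or loss fitted relative to DMSO.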

[4] = ATG_M_32_CIS: Attagene CIS-FACTORIAL HepG2 Assay for M32 Transcription Factor (Internal Marker) (AID 2282949); settings: HepG2 Attagene cis-factorial M32 reporter, mRNA; actives raise or lower the signal;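 also: background control marker of the multiplexed CIS panel rather than a real target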
Outline: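 Using DMSO as baseline, bidirectional curve fits were applied to reporter mRNA signals. These came from transiently transfected HepG2 cells exposed for 24 h, with RNA analysed by RT-PCR, FAM primer extension, HpaI digestion and CE.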

[5] = ATG_M_06_CIS: Attagene CIS-FACTORIAL HepG2 Assay for M06 Transcription Factor (Internal Marker) (AID 2282950); settings: HepG2 Attagene CIS-FACTORIAL M06 internal marker reporter; actives raise or lower the signal
Outline: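 One of many multiplexed endpoints: HepG2 reporter mRNA after 24 h dosing, detected by RT-PCR and capillary electrophoresis fluorescence; gain or loss of signal analysed against DMSO.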

[6] = biological target: Hepatocyte nuclear factor 6 (Homo sapiens) (UniProt Q9UBC0); test: ATG_HNF6_CIS: Attagene CIS-FACTORIAL HepG2 Assay for human Hepatocyte Nuclear Factor 6 (HNF6) (AID 2282952); settings: HepG2 Attagene cis-factorial HNF6 reporter transcription; actives raise or lower the signal
Chain of Hepatocyte nuclear factor 6 (Homo sapiens) (Q9UBC0 whole entry, looked up, the tested form may be a part): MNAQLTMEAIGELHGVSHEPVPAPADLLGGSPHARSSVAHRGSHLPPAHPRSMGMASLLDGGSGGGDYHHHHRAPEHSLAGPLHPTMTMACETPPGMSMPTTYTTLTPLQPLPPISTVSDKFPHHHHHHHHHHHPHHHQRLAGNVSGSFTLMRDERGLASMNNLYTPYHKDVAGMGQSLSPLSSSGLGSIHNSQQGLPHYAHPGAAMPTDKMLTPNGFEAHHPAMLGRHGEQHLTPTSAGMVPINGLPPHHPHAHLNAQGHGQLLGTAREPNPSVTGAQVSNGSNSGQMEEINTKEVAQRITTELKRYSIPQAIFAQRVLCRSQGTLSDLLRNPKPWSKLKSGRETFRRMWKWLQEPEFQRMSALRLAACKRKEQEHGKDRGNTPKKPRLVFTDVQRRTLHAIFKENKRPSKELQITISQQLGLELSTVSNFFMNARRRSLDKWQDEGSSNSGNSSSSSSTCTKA
Outline: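 Using cis-element reporters in HepG2 liver cells, the assay tracks endogenous factor-driven transcription 24 h post-dosing. Signal comes from 6-FAM-labelled, HpaI-digested RT-PCR fragments, with gain or loss scored against DMSO.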

[7] = biological target: Heat shock factor protein 1 (Homo sapiens) (UniProt Q00613); test: ATG_HSE_CIS: Attagene CIS-FACTORIAL HepG2 Assay for human Heat Shock Transcription Factor 1 (HSE) (AID 2282953); settings: HepG2 HSE cis-reporter, Attagene RNA transcription; actives raise or lower the signal
Chain of Heat shock factor protein 1 (Homo sapiens) (Q00613 whole entry, looked up): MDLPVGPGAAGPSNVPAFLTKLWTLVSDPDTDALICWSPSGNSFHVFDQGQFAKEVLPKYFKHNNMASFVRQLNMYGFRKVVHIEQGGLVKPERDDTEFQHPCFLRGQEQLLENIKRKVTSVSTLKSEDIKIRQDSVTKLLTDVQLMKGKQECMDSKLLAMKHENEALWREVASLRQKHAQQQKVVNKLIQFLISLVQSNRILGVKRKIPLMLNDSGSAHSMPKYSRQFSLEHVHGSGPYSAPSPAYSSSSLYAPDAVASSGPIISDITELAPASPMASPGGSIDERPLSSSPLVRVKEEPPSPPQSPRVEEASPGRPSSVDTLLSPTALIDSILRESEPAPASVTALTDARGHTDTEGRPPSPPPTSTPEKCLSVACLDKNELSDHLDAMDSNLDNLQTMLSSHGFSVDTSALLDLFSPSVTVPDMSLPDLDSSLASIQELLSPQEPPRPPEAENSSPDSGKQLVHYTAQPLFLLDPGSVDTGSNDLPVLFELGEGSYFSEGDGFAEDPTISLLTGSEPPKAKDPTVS
Outline: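 Using HepG2 with transfected cis-driven reporter constructs, compound effects on endogenous factor activity are scored as reporter mRNA change at 24 h. Detection: RT-PCR, HpaI digestion, capillary electrophoresis; bidirectional fitting to DMSO.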

[8] = ATG_MRE_CIS: Attagene CIS-FACTORIAL HepG2 Assay for human Metal Responsive Element (MRE) (AID 2282954); settings: HepG2 MRE cis-reporter transcription, Attagene multiplex; actives raise or lower the signal
Outline: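 Multiplexed cis-reporter assay in human HepG2 liver cells, 24 h incubation with test chemical. Reporter transcripts measured by RT-PCR and capillary electrophoresis; values from bidirectional curve fitting versus DMSO.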

[9] = ATG_PBREM_CIS: Attagene CIS-FACTORIAL HepG2 Assay for human Phenobarbital-responsive Enhancer Module (PBREM) (AID 2282955); settings: HepG2 PBREM cis-reporter, Attagene multiplexed transcription; actives raise or lower the signal
Outline: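 Transfected liver-derived HepG2 cells exposed 24 h; PBREM reporter transcript quantified via RT-PCR and capillary electrophoresis, with activity in either direction referenced to DMSO.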

[10] = biological target: Paired box protein Pax-6 (Homo sapiens) (UniProt P26367); test: ATG_Pax6_CIS: Attagene CIS-FACTORIAL HepG2 Assay for human Paired Box 6 (PAX6) (AID 2282956); settings: HepG2 CIS-FACTORIAL PAX6 reporter transcription, RNA readout; actives raise or lower the signal
Chain of Paired box protein Pax-6 (Homo sapiens) (P26367 whole entry, looked up): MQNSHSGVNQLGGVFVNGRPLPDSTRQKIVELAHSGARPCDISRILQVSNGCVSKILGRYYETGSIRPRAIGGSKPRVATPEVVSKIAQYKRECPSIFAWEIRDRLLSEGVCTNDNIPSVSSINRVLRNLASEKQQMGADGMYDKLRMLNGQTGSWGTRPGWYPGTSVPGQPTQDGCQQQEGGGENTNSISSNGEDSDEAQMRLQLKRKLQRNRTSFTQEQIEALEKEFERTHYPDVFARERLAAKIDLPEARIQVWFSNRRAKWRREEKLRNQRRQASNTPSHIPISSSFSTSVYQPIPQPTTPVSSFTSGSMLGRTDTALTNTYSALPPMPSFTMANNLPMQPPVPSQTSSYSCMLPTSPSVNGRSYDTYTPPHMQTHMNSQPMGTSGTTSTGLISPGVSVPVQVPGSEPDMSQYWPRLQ
Outline: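 Readout: reporter transcript fluorescence after RT-PCR and capillary electrophoresis. Cells: HepG2, transiently transfected with cis-regulated MRTUs. Exposure 24 h. Gain or loss of signal fitted bidirectionally relative to DMSO.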

[11] = ATG_PXRE_CIS: Attagene CIS-FACTORIAL HepG2 Assay for human Pregnane X Receptor Element (PXRE) (AID 2282957); settings: HepG2 Attagene CIS-FACTORIAL PXRE reporter, mRNA; actives raise or lower the signal
Outline: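 Using HepG2 transfected with multiple reporter transcription units, endogenous factor-driven transcription was scored as reporter mRNA after 24 h exposure.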

[12] = ATG_PPRE_CIS: Attagene CIS-FACTORIAL HepG2 Assay for human Peroxisome Proliferator-activated Response Element (PPRE) (AID 2282958); settings: HepG2 PPRE cis-element reporter, Attagene transcription factor profiling; actives raise or lower the signal
Outline: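 Measured endpoint: PPRE-controlled reporter mRNA, detected by RT-PCR and capillary electrophoresis fluorescence, from transiently transfected HepG2 cells 24 h after dosing. Curves fitted in both directions using DMSO baseline.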

[13] = ATG_RORE_CIS: Attagene CIS-FACTORIAL HepG2 Assay for human RAR-related Orphan Receptor Element (RORE) (AID 2282959); settings: HepG2 Attagene cis-factorial RORE reporter, mRNA; actives raise or lower the signal
Outline: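 Transiently transfected HepG2 reporter cells were treated 24 h. Reporter transcripts were detected by RT-PCR and capillary electrophoresis, with bidirectional fitting against DMSO.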

[14] = ATG_Sox_CIS: Attagene CIS-FACTORIAL HepG2 Assay for human SRY-box transcription factor (SOX) (AID 2282960); settings: HepG2 Attagene cis-factorial SOX reporter, mRNA; actives raise or lower the signal
Outline: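 Gain- or loss-of-signal endpoint, fitted bidirectionally with DMSO as negative control. Based on reporter mRNA from transfected HepG2 cells harvested 24 h post-treatment and quantified via RT-PCR and capillary electrophoresis.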

[15] = biological target: Transcription factor Sp1 (Homo sapiens) (UniProt P08047); test: ATG_Sp1_CIS: Attagene CIS-FACTORIAL HepG2 Assay for human Specificity Protein 1 (Sp1) (AID 2282961); settings: HepG2 Sp1 cis-reporter transcription, actives raise or lower the signal
Chain of Transcription factor Sp1 (Homo sapiens) (P08047 whole entry, looked up, the tested form may be a part): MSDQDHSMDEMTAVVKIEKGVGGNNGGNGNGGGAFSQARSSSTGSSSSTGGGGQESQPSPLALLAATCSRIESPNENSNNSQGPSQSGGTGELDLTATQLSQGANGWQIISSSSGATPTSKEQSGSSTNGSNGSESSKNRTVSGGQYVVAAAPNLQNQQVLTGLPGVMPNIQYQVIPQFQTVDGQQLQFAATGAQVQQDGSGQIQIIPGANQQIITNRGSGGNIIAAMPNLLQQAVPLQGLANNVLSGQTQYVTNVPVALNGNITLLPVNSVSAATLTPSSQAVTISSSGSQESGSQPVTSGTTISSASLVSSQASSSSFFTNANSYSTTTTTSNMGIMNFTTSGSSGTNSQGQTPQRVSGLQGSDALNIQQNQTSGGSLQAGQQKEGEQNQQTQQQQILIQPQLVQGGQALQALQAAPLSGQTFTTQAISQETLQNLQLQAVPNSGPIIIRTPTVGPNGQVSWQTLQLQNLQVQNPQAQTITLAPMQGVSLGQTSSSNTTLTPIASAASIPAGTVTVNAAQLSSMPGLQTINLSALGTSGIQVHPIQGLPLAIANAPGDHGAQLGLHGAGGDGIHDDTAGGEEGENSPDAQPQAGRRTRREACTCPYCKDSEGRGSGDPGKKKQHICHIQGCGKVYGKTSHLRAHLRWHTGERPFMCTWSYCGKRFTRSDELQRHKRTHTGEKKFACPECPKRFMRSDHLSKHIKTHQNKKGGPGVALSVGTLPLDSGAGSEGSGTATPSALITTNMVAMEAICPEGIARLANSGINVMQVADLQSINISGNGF
Outline: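 Endpoint reflects endogenous Sp1 transcriptional activity, not an exogenous fusion protein: HepG2 cells with transfected cis-regulated reporters, 24 h dosing, RT-PCR/capillary electrophoresis mRNA read-out, DMSO-normalised bidirectional fit.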

[16] = biological target: Signal transducer and activator of transcription 3 (Homo sapiens) (UniProt P40763); test: ATG_STAT3_CIS: Attagene CIS-FACTORIAL HepG2 Assay for human Signal Transducer and Activator of Transcription 3 (STAT3) (AID 2282963); settings: HepG2, Attagene cis-factorial STAT3 reporter transcription; actives raise or lower the signal
Chain of Signal transducer and activator of transcription 3 (Homo sapiens) (P40763 whole entry, looked up): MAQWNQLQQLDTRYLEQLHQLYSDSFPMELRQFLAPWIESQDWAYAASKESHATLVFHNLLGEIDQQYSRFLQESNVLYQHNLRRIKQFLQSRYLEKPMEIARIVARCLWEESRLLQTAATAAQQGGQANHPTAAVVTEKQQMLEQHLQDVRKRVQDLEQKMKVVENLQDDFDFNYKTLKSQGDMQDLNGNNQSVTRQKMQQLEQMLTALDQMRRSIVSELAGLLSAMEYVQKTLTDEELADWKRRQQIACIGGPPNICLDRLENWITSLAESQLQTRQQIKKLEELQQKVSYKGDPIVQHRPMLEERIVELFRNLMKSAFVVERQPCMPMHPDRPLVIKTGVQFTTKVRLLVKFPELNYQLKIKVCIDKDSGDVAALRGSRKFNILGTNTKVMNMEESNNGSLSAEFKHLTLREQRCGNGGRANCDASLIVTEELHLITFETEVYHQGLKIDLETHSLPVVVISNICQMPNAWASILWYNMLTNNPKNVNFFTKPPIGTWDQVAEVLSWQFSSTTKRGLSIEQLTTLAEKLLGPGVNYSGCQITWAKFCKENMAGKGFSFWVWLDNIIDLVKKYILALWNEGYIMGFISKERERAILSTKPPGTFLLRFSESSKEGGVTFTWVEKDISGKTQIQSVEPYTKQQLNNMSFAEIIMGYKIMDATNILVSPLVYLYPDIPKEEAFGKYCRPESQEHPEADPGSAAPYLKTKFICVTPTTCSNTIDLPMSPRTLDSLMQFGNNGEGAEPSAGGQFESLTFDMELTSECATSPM
Outline: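 Cis-factorial format: endogenous transcription factors in HepG2 drive transfected reporter units. After 24 h treatment, reporter RNA was reverse-transcribed, amplified, FAM-labelled and HpaI-digested before CE analysis; activity scored in both directions against DMSO.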

[17] = ATG_TA_CIS: Attagene CIS-FACTORIAL HepG2 Assay for human TA Basal Promoter (AID 2282964); settings: HepG2 Attagene CIS-factorial TA basal promoter reporter; actives raise or lower the signal
Outline: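 Transient MRTU transfection of HepG2 preceded 24 h compound exposure. Reporter mRNA levels were then read by RT-PCR with capillary electrophoresis, and this background-control endpoint was fitted bidirectionally to DMSO.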

[18] = ATG_TCF_b_cat_CIS: Attagene CIS-FACTORIAL HepG2 Assay for human T-Cell-Factor with beta-catenin (TCF/b-cat) (AID 2282965); settings: HepG2 TCF/beta-catenin cis-reporter transcription, actives raise or lower the signal
Outline: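 Endogenous transcription factor activity is captured through cis-promoter reporter constructs transiently introduced into human HepG2 liver cells. Induced reporter mRNA is measured after 24 h and fitted bidirectionally relative to DMSO.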

[19] = ATG_SREBP_CIS: Attagene CIS-FACTORIAL HepG2 Assay for human Sterol Regulatory Element Binding (SREBP) (AID 2282962); settings: HepG2 Attagene cis-factorial SREBP reporter, mRNA; actives raise or lower the signal
Outline: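 Readout: fluorescent reporter-transcript peaks resolved by capillary electrophoresis after RT-PCR. Cells were human HepG2 carrying transfected cis-promoter reporter constructs, dosed for 24 h. Gain or loss of signal was fitted against DMSO controls.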

[20] = biological target: Hypoxia-inducible factor 1-alpha (Homo sapiens) (UniProt Q16665); test: ATG_HIF1a_CIS: Attagene CIS-FACTORIAL HepG2 Assay for human Hypoxia Inducible Factor 1 (HIF1A) (AID 2282951); settings: HepG2 Attagene cis-factorial HIF1a reporter transcription; actives raise or lower the signal
Chain of Hypoxia-inducible factor 1-alpha (Homo sapiens) (Q16665 whole entry, looked up): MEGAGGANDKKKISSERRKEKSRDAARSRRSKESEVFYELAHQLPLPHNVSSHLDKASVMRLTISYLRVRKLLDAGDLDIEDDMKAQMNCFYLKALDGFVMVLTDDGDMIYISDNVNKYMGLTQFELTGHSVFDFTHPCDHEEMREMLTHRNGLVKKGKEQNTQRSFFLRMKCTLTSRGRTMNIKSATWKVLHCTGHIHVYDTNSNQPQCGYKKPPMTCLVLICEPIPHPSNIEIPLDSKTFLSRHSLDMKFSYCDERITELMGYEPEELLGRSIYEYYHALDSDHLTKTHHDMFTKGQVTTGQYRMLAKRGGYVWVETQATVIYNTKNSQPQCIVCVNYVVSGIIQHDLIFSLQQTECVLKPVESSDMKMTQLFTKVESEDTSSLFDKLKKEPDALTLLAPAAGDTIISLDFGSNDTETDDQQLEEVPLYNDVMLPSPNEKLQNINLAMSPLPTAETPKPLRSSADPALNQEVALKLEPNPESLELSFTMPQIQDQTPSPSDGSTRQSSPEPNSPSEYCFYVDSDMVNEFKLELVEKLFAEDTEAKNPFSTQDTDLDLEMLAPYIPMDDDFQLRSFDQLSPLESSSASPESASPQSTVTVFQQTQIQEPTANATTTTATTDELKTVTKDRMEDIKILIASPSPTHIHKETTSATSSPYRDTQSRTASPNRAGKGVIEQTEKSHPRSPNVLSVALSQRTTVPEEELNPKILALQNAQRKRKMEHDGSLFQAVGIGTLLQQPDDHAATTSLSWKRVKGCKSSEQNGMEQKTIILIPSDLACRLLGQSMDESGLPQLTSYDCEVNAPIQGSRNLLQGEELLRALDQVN
Outline: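 Dosed 24 h, transfected HepG2 cells yielded total RNA whose reporter transcripts were RT-PCR-amplified and sized by capillary electrophoresis using fluorescent labelling; DMSO defined baseline, with gain and loss of signal both fitted.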

SMILES: C=CC(C)(C)O
- outcome [1]: inactive
- outcome [2]: inactive
- outcome [3]: inactive
- outcome [4]: inactive
- outcome [5]: inactive
- outcome [6]: inactive
- outcome [7]: inactive
- outcome [8]: inactive
- outcome [9]: inactive
- outcome [10]: inactive
- outcome [11]: inactive
- outcome [12]: inactive
- outcome [13]: inactive
- outcome [14]: inactive
- outcome [15]: inactive
- outcome [16]: inactive
- outcome [17]: inactive
- outcome [18]: inactive

SMILES: CCCc1c(OCCCOc2ccc(OCC(=O)O)cc2)ccc(C(C)=O)c1O
- outcome [1]: inactive
- outcome [2]: inactive
- outcome [3]: inactive
- outcome [4]: inactive
- outcome [5]: inactive
- outcome [6]: inactive
- AC50 [7]: 150 µM (active)
- AC50 [8]: 79.2 µM (active)
- outcome [10]: inactive
- AC50 [11]: 8.44 µM (active)
- AC50 [12]: 0.272 µM (active)
- AC50 [13]: 4.66 µM (active)
- outcome [14]: inactive
- outcome [15]: inactive
- outcome [19]: inactive
- outcome [16]: inactive
- AC50 [17]: 26.7 µM (active)
- AC50 [18]: 25.6 µM (active)

SMILES: O=C1c2ccccc2C(=O)N1SC1CCCCC1
- AC50 [1]: 142 µM (active)
- AC50 [2]: 169 µM (active)
- outcome [3]: inactive
- AC50 [4]: 189 µM (active)
- outcome [5]: inactive
- outcome [6]: inactive
- AC50 [7]: 37.9 µM (active)
- outcome [8]: inactive
- outcome [9]: inactive
- outcome [10]: inactive
- AC50 [11]: 148 µM (active)
- outcome [13]: inactive
- outcome [14]: inactive
- AC50 [15]: 59.1 µM (active)
- outcome [19]: inactive
- AC50 [16]: 145 µM (active)
- outcome [17]: inactive
- outcome [18]: inactive

SMILES: O=C(O)c1ccc([N+](=O)[O-])cc1
- outcome [1]: inactive
- outcome [2]: inactive
- outcome [3]: inactive
- outcome [4]: inactive
- outcome [5]: inactive
- outcome [20]: inactive
- outcome [7]: inactive
- outcome [8]: inactive
- outcome [9]: inactive
- outcome [10]: inactive
- outcome [11]: inactive
- outcome [13]: inactive
- outcome [14]: inactive
- outcome [15]: inactive
- outcome [19]: inactive
- outcome [16]: inactive
- outcome [18]: inactive

SMILES: CC(C)=CCCC(C)CC=O (configuration not stated)
- outcome [1]: inactive
- outcome [2]: inactive
- outcome [3]: inactive
- outcome [5]: inactive
- outcome [6]: inactive
- outcome [8]: inactive
- outcome [10]: inactive
- outcome [11]: inactive
- outcome [13]: inactive
- outcome [14]: inactive
- outcome [15]: inactive
- outcome [19]: inactive
- outcome [16]: inactive
- outcome [17]: inactive

SMILES: CC(C)OP(=O)(CP(=O)(OC(C)C)OC(C)C)OC(C)C
- outcome [1]: inactive
- outcome [2]: inactive
- outcome [3]: inactive
- outcome [4]: inactive
- outcome [5]: inactive
- outcome [20]: inactive
- outcome [7]: inactive
- outcome [8]: inactive
- outcome [9]: inactive
- outcome [10]: inactive
- outcome [12]: inactive
- outcome [13]: inactive
- outcome [14]: inactive
- outcome [15]: inactive
- outcome [19]: inactive
- outcome [16]: inactive
- outcome [17]: inactive
- outcome [18]: inactive

SMILES: N#Cc1nc(Cl)c(Cl)c(Cl)c1Cl
- AC50 [1]: 4.18 µM (active)
- outcome [2]: inactive
- AC50 [3]: 2.79 µM (active)
- outcome [4]: inactive
- outcome [5]: inactive
- AC50 [20]: 3.71 µM (active)
- AC50 [7]: 5.66 µM (active)
- AC50 [8]: 2.63 µM (active)
- outcome [9]: inactive
- AC50 [10]: 5.32 µM (active)
- AC50 [11]: 5.5 µM (active)
- outcome [12]: inactive
- outcome [13]: inactive
- AC50 [14]: 5.26 µM (active)
- outcome [15]: inactive
- outcome [16]: inactive
- AC50 [18]: 3.82 µM (active)

SMILES: O=C(Nc1ccccc1)c1cc([N+](=O)[O-])ccc1Cl
- outcome [1]: inactive
- outcome [2]: inactive
- AC50 [3]: 38.3 µM (active)
- outcome [5]: inactive
- AC50 [20]: 24.1 µM (active)
- outcome [6]: inactive
- AC50 [7]: 154 µM (active)
- AC50 [8]: 18.5 µM (active)
- outcome [9]: inactive
- AC50 [10]: 32.8 µM (active)
- AC50 [11]: 2.97 µM (active)
- outcome [12]: inactive
- outcome [13]: inactive
- AC50 [14]: 40.5 µM (active)
- outcome [15]: inactive
- outcome [17]: inactive
- outcome [18]: inactive
